Assay results from PubChem BioAssay (NCI).
The panel holds about 83,000 compounds, 20% with a hit somewhere; the sample as a whole holds those more often.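 The test compound was applied at a single concentration to cells in 96-well plates for 48 hours, and percent growth was recorded.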 The source made the active and inactive calls. Rule for the calls: active = growth percent below 10; inactive = the rest.

Legend:
Assay in all cases: NCI-60 one-dose screen, 48 h (100 = growth as untreated, 0 = no growth, -100 = all killed)
Details in all cases: 10 µM unless noted
NCI-H23 lung = test system: NCI-H23 lung
NCI-H226 lung = test system: NCI-H226 lung
NCI-H322M lung = test system: NCI-H322M lung
HOP-62 NSCLC = test system: HOP-62 NSCLC
NCI-H460 lung = test system: NCI-H460 lung
HOP-92 NSCLC = test system: HOP-92 NSCLC
NCI-H522 lung = test system: NCI-H522 lung
A549/ATCC NSCLC = test system: A549/ATCC NSCLC
COLO 205 colon = test system: COLO 205 colon
DU-145 prostate = test system: DU-145 prostate
K-562 leukemia = test system: K-562 leukemia
MALME-3M melanoma = test system: MALME-3M melanoma
MDA-MB-231 breast = test system: MDA-MB-231 breast
RXF 393 renal = test system: RXF 393 renal
SF-268 CNS = test system: SF-268 CNS
SF-295 CNS = test system: SF-295 CNS
SF-539 CNS = test system: SF-539 CNS
UACC-257 melanoma = test system: UACC-257 melanoma
M14 melanoma = test system: M14 melanoma
786-0 renal = test system: 786-0 renal

Measured: growth

COc1cc(OC)cc(C(=O)C[n+]2cccc3cc[nH]c32)c1
inactive: NCI-H23 lung 94.7% | NCI-H226 lung 94.2% | NCI-H322M lung 93.1% | HOP-62 NSCLC 99.1% | NCI-H460 lung 101% | HOP-92 NSCLC 88.9% | NCI-H522 lung 93% | A549/ATCC NSCLC 97.6% | COLO 205 colon 107% | DU-145 prostate 115% | K-562 leukemia 98% | MALME-3M melanoma 99.1% | MDA-MB-231 breast 98.4% | RXF 393 renal 83.8% | SF-268 CNS 97% | SF-295 CNS 101% | SF-539 CNS 101% | M14 melanoma 96.3%
active: UACC-257 melanoma -43.7%

CCOC(=O)c1cc(C(=O)c2ccc(OC)c(OC)c2)n2ccc(/C=C/c3cc[n+](CC(=O)c4ccc(OC)c(OC)c4)cc3)cc12
inactive: NCI-H23 lung 93.5% | NCI-H226 lung 99.2% | NCI-H322M lung 99% | HOP-62 NSCLC 101% | NCI-H460 lung 98.6% | HOP-92 NSCLC 110% | NCI-H522 lung 85.5% | A549/ATCC NSCLC 95.9% | COLO 205 colon 114% | DU-145 prostate 96.3% | K-562 leukemia 78.2% | MALME-3M melanoma 97.3% | MDA-MB-231 breast 89.4% | RXF 393 renal 111% | SF-268 CNS 99.5% | SF-295 CNS 102% | SF-539 CNS 87.3% | UACC-257 melanoma 98.7% | M14 melanoma 96.9%

CC(=O)O[C@@H]1C2CCC3C(CC[C@@]4(C)C3CC[C@@H]4C(C)N(C)C)[C@@]2(C)CC[C@@H]1NC(=O)C=C(C)C (some centres undefined)
active: HOP-62 NSCLC -26.1% | NCI-H460 lung -48.6% | COLO 205 colon -82.8% | K-562 leukemia 2.24% | MALME-3M melanoma -59.4% | MDA-MB-231 breast -10.3% | RXF 393 renal -51.5% | SF-268 CNS -23.4% | SF-295 CNS -15.3% | SF-539 CNS -52.7% | UACC-257 melanoma -40.9% | M14 melanoma -44.4%
inactive: NCI-H23 lung 33.9% | NCI-H226 lung 64.7% | NCI-H322M lung 13.1% | HOP-92 NSCLC 24.4% | NCI-H522 lung 65.7% | A549/ATCC NSCLC 32.3% | DU-145 prostate 51.4%

Oc1c(Cl)cc(Cl)c(Cl)c1CNCCNCc1c(O)c(Cl)cc(Cl)c1Cl
inactive: NCI-H23 lung 24.7% | NCI-H226 lung 56.2% | NCI-H322M lung 21.8% | HOP-62 NSCLC 25% | NCI-H460 lung 13% | HOP-92 NSCLC 27.8% | NCI-H522 lung 14.9% | A549/ATCC NSCLC 13.4% | COLO 205 colon 13.3% | DU-145 prostate 45.9% | K-562 leukemia 10.3% | MALME-3M melanoma 13.4% | MDA-MB-231 breast 35.5% | RXF 393 renal 28.2% | SF-268 CNS 25% | SF-295 CNS 18.3% | M14 melanoma 20.3%
active: SF-539 CNS -9.34% | UACC-257 melanoma 4.63%

CN(CCN(C)c1ccc(C(=N)N)cc1)c1ccc(C(=N)N)cc1
inactive: NCI-H23 lung 86.3% | NCI-H226 lung 84% | NCI-H322M lung 93.1% | HOP-62 NSCLC 102% | NCI-H460 lung 92% | HOP-92 NSCLC 35% | NCI-H522 lung 92.4% | A549/ATCC NSCLC 103% | 786-0 renal 107% | COLO 205 colon 134% | DU-145 prostate 98.9% | MALME-3M melanoma 57.9% | MDA-MB-231 breast 91.3% | RXF 393 renal 118% | SF-268 CNS 109% | SF-295 CNS 94.1% | SF-539 CNS 93.2% | UACC-257 melanoma 92.6% | M14 melanoma 103%

[O-][n+]1c(Cl)cc(Cl)c2ccccc21
inactive: NCI-H23 lung 102% | NCI-H226 lung 104% | NCI-H322M lung 115% | HOP-62 NSCLC 103% | NCI-H460 lung 108% | HOP-92 NSCLC 89.4% | NCI-H522 lung 104% | A549/ATCC NSCLC 91.9% | COLO 205 colon 107% | DU-145 prostate 113% | K-562 leukemia 85.2% | MALME-3M melanoma 107% | MDA-MB-231 breast 100% | RXF 393 renal 153% | SF-268 CNS 96.7% | SF-295 CNS 103% | SF-539 CNS 125% | UACC-257 melanoma 102% | M14 melanoma 100%

COc1ccc(CCn2cncc2-c2c[nH]c3ccccc23)cc1
inactive: NCI-H23 lung 82% | NCI-H226 lung 81.3% | NCI-H322M lung 92.8% | HOP-62 NSCLC 72.8% | NCI-H460 lung 92.5% | HOP-92 NSCLC 60.7% | NCI-H522 lung 83.7% | A549/ATCC NSCLC 99.2% | COLO 205 colon 96.9% | DU-145 prostate 102% | K-562 leukemia 87% | MALME-3M melanoma 90.8% | MDA-MB-231 breast 74.5% | RXF 393 renal 87.8% | SF-268 CNS 80.9% | SF-295 CNS 74.1% | SF-539 CNS 93.4% | UACC-257 melanoma 102% | M14 melanoma 92.6%

COc1ccc(-c2cnc3c(-c4cccc5cnccc45)cnn3c2)cc1
active: SF-539 CNS 2.09%
inactive: NCI-H23 lung 74.5% | NCI-H226 lung 29.3% | NCI-H322M lung 68.3% | HOP-62 NSCLC 55.1% | NCI-H460 lung 23.4% | HOP-92 NSCLC 63% | NCI-H522 lung 48.3% | A549/ATCC NSCLC 39.8% | 786-0 renal 29.4% | COLO 205 colon 67.8% | DU-145 prostate 69.9% | MALME-3M melanoma 45% | MDA-MB-231 breast 37.8% | RXF 393 renal 48.7% | SF-268 CNS 92.7% | SF-295 CNS 62.5% | UACC-257 melanoma 88.7% | M14 melanoma 74.5%

COc1ccc(C(=O)C2C(C#N)C(C#N)C3C=Cc4ccccc4N32)cc1 (centres undefined)
inactive: NCI-H23 lung 37.9% | NCI-H226 lung 77.6% | NCI-H322M lung 53.5% | HOP-62 NSCLC 30.1% | NCI-H460 lung 19.1% | HOP-92 NSCLC 84.1% | A549/ATCC NSCLC 29.9% | DU-145 prostate 24.2% | K-562 leukemia 11.5% | MALME-3M melanoma 38.6% | MDA-MB-231 breast 29% | SF-268 CNS 55.7% | SF-295 CNS 22.5% | UACC-257 melanoma 82.9%
active: NCI-H522 lung 0.174% | COLO 205 colon -5.52% | RXF 393 renal -21.8% | SF-539 CNS -20.9% | M14 melanoma -6.64%

O=C(CNCCN1CCOCC1)N1c2cccc3cccc(c23)N(C(=O)CNCCN2CCOCC2)C1c1cn(-c2ccccc2)nc1-c1cccc([N+](=O)[O-])c1
active: K-562 leukemia -21.4% | MALME-3M melanoma -87.3% | M14 melanoma -16.1%
inactive: NCI-H23 lung 95.8% | NCI-H226 lung 81.4% | NCI-H322M lung 97.6% | HOP-62 NSCLC 89.7% | NCI-H460 lung 96% | HOP-92 NSCLC 53.2% | NCI-H522 lung 75.3% | A549/ATCC NSCLC 82.3% | COLO 205 colon 52.8% | DU-145 prostate 87.8% | MDA-MB-231 breast 54.4% | RXF 393 renal 47.9% | SF-268 CNS 69.6% | SF-295 CNS 100% | SF-539 CNS 63.3% | UACC-257 melanoma 90.3%

N#C/C(=C\c1ccccn1)c1nc2cc(Cl)ccc2s1
inactive: NCI-H23 lung 72.1% | NCI-H226 lung 67.9% | NCI-H322M lung 87.1% | HOP-62 NSCLC 63.5% | NCI-H460 lung 92% | HOP-92 NSCLC 55.8% | NCI-H522 lung 63.4% | A549/ATCC NSCLC 78.1% | COLO 205 colon 101% | DU-145 prostate 92.8% | K-562 leukemia 48.3% | MALME-3M melanoma 87.5% | MDA-MB-231 breast 61.3% | RXF 393 renal 60.3% | SF-268 CNS 68.8% | SF-295 CNS 94.4% | SF-539 CNS 63.1% | UACC-257 melanoma 91.8% | M14 melanoma 89.9%

CCOC(=O)c1nc2c3ccccc3ccn2c1C(=O)OCC
inactive: NCI-H23 lung 96.9% | NCI-H226 lung 97.2% | NCI-H322M lung 95.1% | HOP-62 NSCLC 102% | NCI-H460 lung 118% | HOP-92 NSCLC 103% | NCI-H522 lung 88.3% | A549/ATCC NSCLC 103% | COLO 205 colon 109% | DU-145 prostate 92.1% | K-562 leukemia 99.1% | MALME-3M melanoma 103% | MDA-MB-231 breast 98.2% | RXF 393 renal 103% | SF-268 CNS 89% | SF-295 CNS 104% | SF-539 CNS 99.9% | UACC-257 melanoma 126% | M14 melanoma 121%

CCCCC/C=C/C(C)=C/C1CC(C)C/C=C/CCC(O)C(OC(N)=O)CCC(C)CC(O)C(C)C(=O)O1 (centres undefined)
inactive: NCI-H23 lung 97.6% | NCI-H226 lung 104% | NCI-H322M lung 101% | HOP-62 NSCLC 82.7% | NCI-H460 lung 67% | HOP-92 NSCLC 24.5% | NCI-H522 lung 79.2% | A549/ATCC NSCLC 85% | 786-0 renal 77.9% | COLO 205 colon 121% | DU-145 prostate 79.5% | MALME-3M melanoma 101% | RXF 393 renal 110% | SF-268 CNS 104% | SF-295 CNS 59.2% | SF-539 CNS 106% | UACC-257 melanoma 88.1% | M14 melanoma 72.9%

CCOC(=O)c1cc(C(=O)c2ccc(OC)c(OC)c2)n2c1ccc1ccccc12
inactive: NCI-H23 lung 86.2% | NCI-H226 lung 80.7% | NCI-H322M lung 101% | HOP-62 NSCLC 85% | NCI-H460 lung 99.2% | HOP-92 NSCLC 83.3% | NCI-H522 lung 86% | A549/ATCC NSCLC 98.3% | COLO 205 colon 112% | DU-145 prostate 109% | K-562 leukemia 86.8% | MALME-3M melanoma 93.8% | MDA-MB-231 breast 66.9% | RXF 393 renal 95.7% | SF-268 CNS 81% | SF-295 CNS 96.9% | SF-539 CNS 99.9% | UACC-257 melanoma 107% | M14 melanoma 102%

Cn1ccc2c1CC1CN(Cc3ccco3)C(=O)C1C2C(=O)O (centres undefined)
inactive: NCI-H23 lung 94.3% | NCI-H226 lung 103% | NCI-H322M lung 99.3% | HOP-62 NSCLC 96.8% | NCI-H460 lung 102% | HOP-92 NSCLC 99.4% | NCI-H522 lung 92.3% | A549/ATCC NSCLC 98% | COLO 205 colon 117% | DU-145 prostate 89.2% | K-562 leukemia 97.4% | MALME-3M melanoma 98.5% | MDA-MB-231 breast 97.1% | RXF 393 renal 111% | SF-268 CNS 92.6% | SF-295 CNS 100% | SF-539 CNS 96.3% | UACC-257 melanoma 97% | M14 melanoma 103%
